Measurements published in the supplement of paper PMC10849652.
The full data set covers some 8,800 targets. This sample favours those with a hit. About 0.5% of all pairs of compound and target were hits. Unmarked numbers belong to inactive results.

Key:
Experiment in all cases: log2 fold change, soluble protein after heating vs DMSO (PISA); higher = thermal stabilisation; K562 lysate, 10 uM; active = over 0.2 and 3.5 SD of the protein, either way, in both replicates (recomputed)
[1] = compound: Cc1nc(Nc2ncc(C(=O)Nc3c(C)cccc3Cl)s2)cc(N2CCN(CCO)CC2)n1 [dasatinib]
In short: (§1)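 Soluble protein was defined as the supernatant remaining after 21,000xg for 90 min, following pooling of heated aliquots and adjustment to 0.5% NP-40 at 4°C. Before that, crude K562 extract at 1 mg/mL protein in PBS pH 7.4 with 1 mM MgCl2 was treated with 10 μM compound for 30 min and heated for 3 min across 48°C-58°C. Quantification used TMTpro 16plex LC-MS/MS with channel sums equalised, and values are log-two fold changes in thermal stability relative to solvent controls from duplicates.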

[2] = compound: Cn1cc(-c2ccc3c(c2)CCN3C(=O)Cc2cccc(C(F)(F)F)c2)c2c(N)ncnc21
In short: as §1

[3] = compound: Cn1cc(CNCC2CCN(c3ncc(C(=O)NO)cn3)CC2)c2ccccc21 [quisinostat]
In short: as §1

[4] = compound: NC(=O)Nc1cc(-c2cccc(F)c2)sc1C(=O)N[C@H]1CCCNC1
In short: as §1

[5] = compound: NC(=O)c1cnc(N[C@@H]2CCCC[C@@H]2N)nc1Nc1cccc(-n2nccn2)c1
In short: as §1

[6] = compound: NC1(c2ccc(-c3nc4ccn5c(=O)[nH]nc5c4cc3-c3ccccc3)cc2)CCC1
In short: as §1

[7] = compound: Cc1cn(-c2cc(NC(=O)c3ccc(C)c(Nc4nccc(-c5cccnc5)n4)c3)cc(C(F)(F)F)c2)cn1 [nilotinib]
In short: as §1

[8] = compound: Cc1nc(Nc2n[nH]c3c2CN(C(=O)N[C@H](CN(C)C)c2ccccc2)C3(C)C)c2sccc2n1
In short: as §1

[9] = compound: Cc1ncc(-c2ccnc(Nc3ccc(S(C)(=O)=O)cc3)n2)n1C(C)C
In short: as §1

[10] = compound: Cn1cncc1[C@@](N)(c1ccc(Cl)cc1)c1ccc2c(c1)c(-c1cccc(Cl)c1)cc(=O)n2C [tipifarnib]
In short: as §1

Chain of UniProt P02724 (P02724 whole entry, looked up): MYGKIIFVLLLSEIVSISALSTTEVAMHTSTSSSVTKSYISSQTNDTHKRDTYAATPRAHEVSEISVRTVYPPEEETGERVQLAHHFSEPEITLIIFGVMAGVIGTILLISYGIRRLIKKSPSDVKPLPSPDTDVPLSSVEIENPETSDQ
Chain of UniProt Q99795 (Q99795 whole entry, looked up): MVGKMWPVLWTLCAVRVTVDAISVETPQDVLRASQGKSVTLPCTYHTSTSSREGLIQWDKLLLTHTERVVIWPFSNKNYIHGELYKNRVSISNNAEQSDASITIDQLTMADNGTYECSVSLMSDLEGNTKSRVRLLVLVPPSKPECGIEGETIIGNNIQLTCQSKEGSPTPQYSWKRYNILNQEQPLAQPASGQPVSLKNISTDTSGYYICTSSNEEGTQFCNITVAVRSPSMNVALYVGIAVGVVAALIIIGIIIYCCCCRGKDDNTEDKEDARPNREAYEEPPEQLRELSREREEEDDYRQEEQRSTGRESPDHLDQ
Chain of UniProt P52333 (P52333 whole entry, looked up): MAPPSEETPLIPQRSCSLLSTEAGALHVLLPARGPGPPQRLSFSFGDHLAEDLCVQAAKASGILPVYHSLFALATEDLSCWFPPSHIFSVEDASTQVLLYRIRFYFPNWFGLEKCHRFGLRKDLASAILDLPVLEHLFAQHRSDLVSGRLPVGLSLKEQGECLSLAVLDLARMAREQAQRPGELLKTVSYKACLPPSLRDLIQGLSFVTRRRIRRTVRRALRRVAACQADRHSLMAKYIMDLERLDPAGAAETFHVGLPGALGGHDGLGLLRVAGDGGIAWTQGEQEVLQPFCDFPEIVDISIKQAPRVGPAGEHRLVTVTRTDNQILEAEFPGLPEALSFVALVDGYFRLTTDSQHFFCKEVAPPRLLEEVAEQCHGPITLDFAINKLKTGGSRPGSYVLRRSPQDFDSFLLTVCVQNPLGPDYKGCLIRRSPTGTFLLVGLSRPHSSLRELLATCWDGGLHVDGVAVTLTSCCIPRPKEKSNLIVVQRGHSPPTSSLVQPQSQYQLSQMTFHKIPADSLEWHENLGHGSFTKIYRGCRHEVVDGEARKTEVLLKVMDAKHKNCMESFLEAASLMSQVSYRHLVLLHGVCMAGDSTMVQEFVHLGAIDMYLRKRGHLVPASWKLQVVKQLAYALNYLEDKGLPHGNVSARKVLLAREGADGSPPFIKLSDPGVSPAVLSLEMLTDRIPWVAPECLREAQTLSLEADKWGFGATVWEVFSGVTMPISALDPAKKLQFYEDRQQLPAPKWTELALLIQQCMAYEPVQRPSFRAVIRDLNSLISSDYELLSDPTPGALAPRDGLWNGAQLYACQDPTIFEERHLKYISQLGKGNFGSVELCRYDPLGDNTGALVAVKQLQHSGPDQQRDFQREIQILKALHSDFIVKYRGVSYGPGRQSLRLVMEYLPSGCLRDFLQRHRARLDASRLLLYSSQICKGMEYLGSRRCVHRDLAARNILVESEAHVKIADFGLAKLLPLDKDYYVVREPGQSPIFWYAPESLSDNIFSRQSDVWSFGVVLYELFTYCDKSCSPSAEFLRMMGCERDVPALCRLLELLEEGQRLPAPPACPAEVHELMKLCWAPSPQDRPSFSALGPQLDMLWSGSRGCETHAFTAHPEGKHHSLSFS
Chain of UniProt Q9NSC5 (Q9NSC5 whole entry, looked up): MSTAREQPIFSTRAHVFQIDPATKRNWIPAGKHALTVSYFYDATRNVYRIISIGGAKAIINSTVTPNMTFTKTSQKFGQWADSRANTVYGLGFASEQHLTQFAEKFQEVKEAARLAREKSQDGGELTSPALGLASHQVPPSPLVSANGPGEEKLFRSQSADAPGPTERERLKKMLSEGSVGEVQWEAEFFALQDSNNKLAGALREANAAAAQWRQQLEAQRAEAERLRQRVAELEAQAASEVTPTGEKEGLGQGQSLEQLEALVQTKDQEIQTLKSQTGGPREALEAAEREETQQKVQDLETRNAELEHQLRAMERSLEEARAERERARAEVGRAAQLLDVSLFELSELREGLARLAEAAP
Chain of UniProt Q9UGL1 (Q9UGL1 whole entry, looked up): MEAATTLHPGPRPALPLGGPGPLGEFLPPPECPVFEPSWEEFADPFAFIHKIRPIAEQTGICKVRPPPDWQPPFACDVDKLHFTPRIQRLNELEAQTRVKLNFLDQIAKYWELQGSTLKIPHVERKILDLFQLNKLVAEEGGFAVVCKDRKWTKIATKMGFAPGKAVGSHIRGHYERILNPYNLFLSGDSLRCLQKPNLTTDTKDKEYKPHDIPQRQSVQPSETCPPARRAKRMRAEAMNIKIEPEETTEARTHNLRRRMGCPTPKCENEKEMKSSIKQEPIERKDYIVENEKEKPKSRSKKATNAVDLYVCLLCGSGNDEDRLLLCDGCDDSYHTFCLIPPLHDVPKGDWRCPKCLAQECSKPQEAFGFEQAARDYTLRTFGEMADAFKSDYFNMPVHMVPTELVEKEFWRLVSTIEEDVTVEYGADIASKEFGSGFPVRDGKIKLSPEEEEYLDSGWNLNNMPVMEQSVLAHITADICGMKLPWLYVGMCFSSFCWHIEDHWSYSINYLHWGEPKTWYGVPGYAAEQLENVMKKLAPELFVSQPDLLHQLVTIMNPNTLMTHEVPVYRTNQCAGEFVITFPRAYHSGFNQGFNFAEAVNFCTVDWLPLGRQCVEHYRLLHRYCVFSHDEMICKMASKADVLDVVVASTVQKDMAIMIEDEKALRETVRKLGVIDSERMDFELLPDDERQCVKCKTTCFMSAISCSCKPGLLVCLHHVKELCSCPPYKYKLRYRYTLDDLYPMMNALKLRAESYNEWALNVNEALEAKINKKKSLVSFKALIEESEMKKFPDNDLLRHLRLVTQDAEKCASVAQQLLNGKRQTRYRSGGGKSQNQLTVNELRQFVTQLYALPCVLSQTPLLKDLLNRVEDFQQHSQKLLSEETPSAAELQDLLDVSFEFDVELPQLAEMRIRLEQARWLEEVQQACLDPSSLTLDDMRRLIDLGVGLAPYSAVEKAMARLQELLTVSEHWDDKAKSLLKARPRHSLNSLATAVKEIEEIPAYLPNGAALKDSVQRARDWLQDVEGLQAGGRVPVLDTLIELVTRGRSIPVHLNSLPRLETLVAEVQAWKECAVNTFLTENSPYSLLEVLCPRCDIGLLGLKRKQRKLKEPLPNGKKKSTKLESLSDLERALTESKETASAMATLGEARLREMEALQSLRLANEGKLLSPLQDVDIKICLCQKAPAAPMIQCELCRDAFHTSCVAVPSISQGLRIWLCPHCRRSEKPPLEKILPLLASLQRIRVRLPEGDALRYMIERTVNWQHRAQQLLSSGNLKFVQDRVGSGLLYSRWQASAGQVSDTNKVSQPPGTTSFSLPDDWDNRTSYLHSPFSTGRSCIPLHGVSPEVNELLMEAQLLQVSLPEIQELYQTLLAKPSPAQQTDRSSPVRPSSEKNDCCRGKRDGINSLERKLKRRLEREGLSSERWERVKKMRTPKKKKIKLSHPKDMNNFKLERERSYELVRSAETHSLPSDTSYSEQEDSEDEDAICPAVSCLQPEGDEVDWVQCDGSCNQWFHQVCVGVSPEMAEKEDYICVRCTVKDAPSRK
Chain of UniProt Q13478 (Q13478 whole entry, looked up): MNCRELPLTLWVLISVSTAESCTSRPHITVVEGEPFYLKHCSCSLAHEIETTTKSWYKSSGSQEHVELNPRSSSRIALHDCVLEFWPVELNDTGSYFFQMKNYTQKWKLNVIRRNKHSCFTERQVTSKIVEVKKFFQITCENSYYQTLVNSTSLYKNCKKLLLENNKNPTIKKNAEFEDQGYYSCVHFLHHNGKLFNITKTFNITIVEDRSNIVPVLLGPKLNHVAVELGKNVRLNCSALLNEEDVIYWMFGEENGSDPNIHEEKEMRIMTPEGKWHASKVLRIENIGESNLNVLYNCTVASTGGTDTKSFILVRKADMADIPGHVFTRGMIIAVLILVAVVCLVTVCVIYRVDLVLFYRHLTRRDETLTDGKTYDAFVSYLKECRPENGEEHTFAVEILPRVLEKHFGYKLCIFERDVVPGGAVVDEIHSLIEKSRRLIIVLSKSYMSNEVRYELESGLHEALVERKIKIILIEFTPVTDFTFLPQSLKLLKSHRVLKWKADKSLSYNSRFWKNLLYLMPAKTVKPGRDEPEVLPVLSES
Chain of UniProt Q9BUJ2 (Q9BUJ2 whole entry, looked up): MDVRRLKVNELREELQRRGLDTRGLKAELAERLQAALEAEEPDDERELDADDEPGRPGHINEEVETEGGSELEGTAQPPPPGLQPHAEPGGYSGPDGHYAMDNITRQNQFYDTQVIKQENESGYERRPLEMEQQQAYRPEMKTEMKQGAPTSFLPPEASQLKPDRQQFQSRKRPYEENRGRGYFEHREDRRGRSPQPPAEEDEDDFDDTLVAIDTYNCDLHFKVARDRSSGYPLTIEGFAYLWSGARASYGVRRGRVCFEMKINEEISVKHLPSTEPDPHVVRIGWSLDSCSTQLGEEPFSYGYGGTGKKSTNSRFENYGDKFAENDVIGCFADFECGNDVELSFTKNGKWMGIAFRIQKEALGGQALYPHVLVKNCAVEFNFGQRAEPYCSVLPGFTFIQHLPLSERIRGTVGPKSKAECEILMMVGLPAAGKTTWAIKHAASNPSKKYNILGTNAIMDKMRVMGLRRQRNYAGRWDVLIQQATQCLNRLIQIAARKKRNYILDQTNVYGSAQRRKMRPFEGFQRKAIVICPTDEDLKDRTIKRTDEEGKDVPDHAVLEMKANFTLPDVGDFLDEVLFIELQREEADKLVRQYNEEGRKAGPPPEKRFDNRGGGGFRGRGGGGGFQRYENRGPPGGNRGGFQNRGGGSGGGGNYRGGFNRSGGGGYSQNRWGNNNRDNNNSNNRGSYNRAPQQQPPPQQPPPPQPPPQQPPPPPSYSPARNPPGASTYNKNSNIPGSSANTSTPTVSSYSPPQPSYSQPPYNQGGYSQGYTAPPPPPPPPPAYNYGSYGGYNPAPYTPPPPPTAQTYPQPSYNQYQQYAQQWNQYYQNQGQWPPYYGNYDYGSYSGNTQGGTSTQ

Row | Target | log2 fold change [1] | log2 fold change [2] | log2 fold change [3] | log2 fold change [4] | log2 fold change [5] | log2 fold change [6] | log2 fold change [7] | log2 fold change [8] | log2 fold change [9] | log2 fold change [10]
1 | GTPBP6 (UniProt O43824) | -0.025 | 0.136 |  |  |  |  |  |  |  | 
2 | HOMER3 (UniProt Q9NSC5) |  |  | -0.147 | 0.019 | -0.023 |  |  |  |  | 
3 | ISL2 (UniProt Q96A47) | 0.015 | 0.053 | 0.055 | -0.092 |  | 0.014 |  |  |  | 
4 | HNRNPM (UniProt M0QZM1) | -0.022 | -0.163 | 0 | -0.012 |  |  |  |  |  | 
5 | GYPA (UniProt P02724) | 0.097 | 0.045 | -0.062 | 0.026 | -0.047 | -0.024 |  |  |  | 
6 | GPA33 (UniProt Q99795) | -0.077 | -0.09 |  |  | -0.045 | 0.047 | -0.085 | -0.093 | -0.023 | 0.022
7 | ITGB1BP2 (UniProt Q9UKP3) | -0.104 | 0.249 |  |  |  |  |  |  |  | 
8 | IGF2BP2 isoform 6 (UniProt Q9Y6M1) |  |  |  |  | 0.079 |  |  |  |  | 
9 | HNRNPL (UniProt P14866) | -0.036 | 0.068 | -0.07 | 0.042 | -0.001 | 0.022 | -0.011 | -0.015 | 0.013 | 0.012
10 | IL18R1 (UniProt Q13478) | 0.181 | 0.004 | 0.067 | 0.155 | -0.055 | 0.211 | 0.02 | 0.136 | -0.108 | 0.118
11 | ITPR2 (UniProt Q14571) | 0.019 | -0.078 |  |  | 0.277 | -0.12 | -0.008 | -0.081 | 0.048 | 0.003
12 | HTT (UniProt P42858) | 0.001 | 0.072 | -0.081 | 0.041 |  | 0.005 | -0.106 | 0.003 | 0.072 | -0.072
13 | KDM5B isoform 2 (UniProt Q9UGL1) | 0.021 | -0.049 | -0.117 | -0.085 | 0.034 | -0.049 |  |  |  | 
14 | GNL3 (UniProt Q9BVP2) | -0.005 | -0.003 | -0.164 | 0.038 | 0.022 | -0.031 | 0.008 | -0.022 | 0.029 | 0.013
15 | HDAC3 (UniProt E7ESJ6) |  |  |  |  | 0.058 |  |  |  |  | 
16 | ISOC2 (UniProt Q96AB3) | 0.026 | 0 | -0.053 | -0.05 | -0.045 | -0.036 | 0.012 | 0.022 | 0.091 | -0.017
17 | HNRNPUL1 (UniProt Q9BUJ2) | -0.012 | 0.01 | 0.015 | 0.045 | -0.003 | -0.009 | -0.291 (active) | 0.018 | 0.006 | 0.019
18 | JAK3 (UniProt P52333) |  |  | 0.131 | 0.008 | -0.056 |  |  |  |  | 
19 | GPLD1 (UniProt P80108) | -0.255 | 0 | 0.108 | 0.153 |  |  |  |  |  | 
20 | HDLBP, A0A024R4E5 | -0.038 | 0.015 | -0.076 | 0.018 | -0.002 | -0.022 | -0.011 | 0.006 | 0.014 | 0.001
21 | H3-3A (UniProt P84243) |  |  | 0.014 | 0.032 | 0 | -0.093 |  |  |  | 
